Experimental data from article PMC5540273 (PLoS ONE, 2017).
Values joined by “and” are separate entries in the source; they are usually repeats but may differ in a detail not shown here. Equal values may be shown once. Read-outs that look alike come from different tables or passages of the source.

Key:
Settings in all cases: concentration: 1 μM, replicates: in singlicate, n = 1
FLT3-autoinhibited = system: FLT3-autoinhibited
FLT3 = system: FLT3
FLT4 = system: FLT4
FRK = system: FRK
FYN = system: FYN
GAK = system: GAK
GCN2(Kin.Dom.2,S808G) = system: T1, GCN2(Kin.Dom.2,S808G)
T1 construct: gene EIF2AK4

GRK1 = system: GRK1
GRK2 = system: T2, GRK2
T2 construct: gene ADRBK1

GRK3 = system: T3, GRK3
T3 construct: gene ADRBK2
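Note: KINOMEscan kinase panel screen.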

Compound	%Inh (FLT3-autoinhibited) [%]	%Inh (FLT3) [%]	%Inh (FLT4) [%]	%Inh (FRK) [%]	%Inh (FYN) [%]	%Inh (GAK) [%]	%Inh (GCN2(Kin.Dom.2,S808G)) [%]	%Inh (GRK1) [%]	%Inh (GRK2) [%]	%Inh (GRK3) [%]	%Inh (FLT3-autoinhibited; 1 µM)	%Inh (FLT3; 1 µM)	%Inh (FLT4; 1 µM)	%Inh (FYN; 1 µM)	%Inh (GAK; 1 µM)	%Inh (GRK1; 1 µM)	%Inh (GRK2; 1 µM)	%Inh (GRK3; 1 µM)	%Inh (FRK; 1 µM)	%Inh (GCN2(Kin.Dom.2,S808G); 1 µM)
O=c1cc(N2CCOCC2)nc2n(Cc3cccc(C(F)(F)F)c3)ccn12 [GSK2297543]	12	0	0	0	42	0	0	0	0	0										
O=c1cc(N2CCOCC2)nc2n(Cc3cccc(Cl)c3Cl)c(C3CC3)nn12 [GSK2358994]	0	10	10	0	6	11	0	0	0	0										
CN1c2ccc(NCc3ccc(F)cc3)cc2-c2c(cnn2C)S1(=O)=O	24	12	0	10	12	0	0	11	0	0										
COc1cc2ncn(-c3cc(OCc4sccc4Cl)c(C(N)=O)s3)c2cc1OC [GSK448459]	0	31	67	10	15	86	7	0	0	33										
NS(=O)(=O)c1cccc(-c2ccc3ncc(N4CCOCC4)nc3c2)c1 [GSK1535721]	12	0	12	11	16	15	0	3	0	30										
CC(C)Oc1ccc2c(-c3ccnc(Nc4ccc(N5CCN(C)CC5)cc4)n3)cnn2n1 [GW696155]	70	98.3	30	41	53	96.3	100	5	0	48										
CN(C1=C(c2ccccc2)C(=O)NC1=O)c1ccccc1 [SB-334860]	3	0	20	2	39	7	0	9	8	7										
CCc1nc(-c2cccc(C)c2)c(-c2ccnc(NCc3ccccc3)c2)s1	18	0	0	0	0	11	11	9	0	6										
C[C@@H](Oc1cc(-n2cnc3ccc(NC(=O)NC(C)(C)C)cc32)sc1C(N)=O)c1ccccc1Cl [GSK346294]	0	0	1	10	6	0	0	0	0	34										
Cl.Nc1ncnc2occ(-c3ccc(NC(=O)Nc4cc(C(F)(F)F)ccc4F)cc3)c12 [SB-707548]	83	99.4	100	95.7	22	0	8	12	0	36										
CCn1cnc2c(N)ncnc21 [GW345098]	0	13	13	10	15	0	6	0	0	0										
Fc1ccc(-c2ncn(CCCN3CCOCC3)c2-c2ccccn2)cc1 [SB-211742]	0	20	0	6	0	6	0	0	2	0										
c1ccc(-c2n[nH]cc2-c2ccnc3ccccc23)nc1 [GW271431]	5	3	25	10	43	79	3	0	0	34										
Cc1ccc(C(=O)NCC(N)=O)cc1-n1c(C)cc(OCc2ccc(F)cc2F)c(Br)c1=O	0	13	0	25	20	6	0	20	0	0										
O=C(NOCC1CC1)c1ccc(F)c(F)c1Nc1ccc(I)cc1Cl	0	0	1	0	0	0	0	0	0	0										
Cc1cccc(Cn2ccn3c(=O)cc(N4CCOCC4)nc23)c1 [GSK2297542]	2	11	0	7	21	20	6	0	0	16										
CCCCCc1nc2c(N)ncnc2n1CCCCC [SKF-97255]	0	0	0	0	0	0	4	38	0	6										

Compound	%Inh (FLT3-autoinhibited) [%]	%Inh (FLT3) [%]	%Inh (FLT4) [%]	%Inh (FRK) [%]	%Inh (FYN) [%]	%Inh (GAK) [%]	%Inh (GCN2(Kin.Dom.2,S808G)) [%]	%Inh (GRK1) [%]	%Inh (GRK2) [%]	%Inh (GRK3) [%]	%Inh (FLT3-autoinhibited; 1 µM)	%Inh (FLT3; 1 µM)	%Inh (FLT4; 1 µM)	%Inh (FYN; 1 µM)	%Inh (GAK; 1 µM)	%Inh (GRK1; 1 µM)	%Inh (GRK2; 1 µM)	%Inh (GRK3; 1 µM)	%Inh (FRK; 1 µM)	%Inh (GCN2(Kin.Dom.2,S808G); 1 µM)
COc1cc(Nc2nccc(N3CCC(NC(=O)c4cccc(NC(C)=O)c4)C3)n2)cc(OC)c1OC (stereo not drawn) [GSK1379754]	6	50	23	16	35	44	17	0	0	18										
O=C(Nc1n[nH]c2cc(-c3cccc(F)c3)ccc12)C1CC1 [SB-735464]	0	21	0	6	0	9	0	14	0	12										
Nc1nccc(-c2c(-c3ccc(F)cc3)ncn2C2CCN(CC(F)(F)F)CC2)n1 [SB-236560]	0	18	21	1	0	15	48	18	16	0										
Cc1nnc(-c2ccc(C)c(-c3ccc(C(=O)Nc4ccc(NS(C)(=O)=O)cc4)cc3)c2)o1 [GW702865]	0	0	8	0	17	0	10	0	0	0										
NCCNS(=O)(=O)c1ccc(-c2ccnc3[nH]ccc23)cc1 [GSK977617]				0			0				27% and 39%	87% and 73%	48% and 21%	25% and 16%	46% and 19%	75% and 52%	4% and 0%	12% and 36%		
CN1c2ccc(CNc3ccc(F)cc3)cc2-c2c(cnn2C)S1(=O)=O	0	36	0	1	4	0	15	10	0	0										
Cl.Oc1cccc(Nc2ccnc3cc(-c4ccncc4)ccc23)c1 [GW494601]	3	28	97.4	97.6	95.7	76	0	0	0	36										
O=c1cc(N2CCOCC2)nc2n(Cc3cccc(F)c3)ccn12 [GSK2297430]	0	24	9	8	1	14	0	0	0	0										
COc1ccc(S(=O)(=O)NC2CCN(c3cc(C)nc(Nc4cccc(C#N)c4)n3)CC2)cc1.O=C(O)C(F)(F)F [GSK1653539]	0	0	2	0	0	0	0	0	0	0										
COc1ccc(Nc2ncc(C#N)c(Nc3ccccc3C(N)=O)n2)cc1N1CCN(C)CC1.Cl [GSK1558669]	99.9	99.8	100	83	96.8	98.1	100	55	35	0										
Cl.Cl.Cl.Fc1ccc(-c2ncn(C3CCNCC3)c2-c2ccnc(Nc3ccccc3)n2)cc1 [SB-238039]											0% and 18%	4% and 26%	15% and 9%	0% and 1%	84% and 74%	32% and 25%	0% and 16%	32% and 0%	0% and 35%	0% and 27%
N#Cc1ccc(-c2cc(-c3c[nH]nc3-c3ccccn3)ccn2)cc1 [GW693028]	0	0	0	25	0	69	0	0	0	70										
O=C(NCCCN1CCOCC1)c1cccc(Nc2nccc(Nc3ccc(Oc4ccccc4)cc3)n2)c1 [GW663929]	33	90.7	4	48	93.5	33	36	8	0	20										
O=C(NCCNc1ccnc(Nc2ccc(F)cc2)n1)c1cc2ccccc2s1 [GSK1379874]	0	0	9	6	0	0	0	0	0	0										
Cn1cc(-c2ccc3c(c2)CCN3C(=O)Cc2ccccc2Cl)c2c(N)ncnc21 [GSK2608885]	20	99.3	99.8	97.9	97.1	33	81	0	0	0										
NS(=O)(=O)CCc1cccc(Nc2nccc(-c3c(-c4cccc(NC(=O)c5c(F)cccc5F)c4)nn4ccccc34)n2)c1 [GSK336735]	11	98.9	99.2	97.2	96.7	28	87	0	0	89										
